According to PubChem BioAssay (NCATS):
Where “and” joins values, the source holds several entries; their conditions need not be identical. Identical values can stand only once. Records with an inconclusive call do not appear. Calls of active or inactive are those of the source. Calls come from the whole dose curve; as a rule, active = well fitted inhibition curve with a large enough effect; inconclusive = small, poorly fitted or top-dose-only effect; inactive = flat fitted curve, though single readings scatter.

experiment: qHTS for identification of novel therapeutic agents for treatment of microphthalmiaassociated transcription factor (MiT) renal cell carcinoma (RCC) (AID 1963991); conditions: TFE3-RCC viability, CellTiter-Glo, 48 h; measured here: UOK145 Z-AUC; stronger effect = lower value
Outline: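 Viability of three TFE3-fusion renal carcinoma lines measured by CellTiter-Glo after 48 h treatment with each of 1912 compounds at 11 concentrations. Responses scaled between DMSO (100%) and empty wells (0%) before curve fitting.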

Row | Compound | z-score
1 | C[C@@H](NCCCc1cccc(C(F)(F)F)c1)c1cccc2ccccc12 | 0.348
2 | N[C@@H](Cc1ccc(O)c(O)c1)C(=O)O | 0.282
3 | CCn1cc(C(=O)O)c(=O)c2cc(F)c(N3CCN(C)CC3)cc21 | 0.753
4 | O=c1oc2c(O)c(O)cc3c(=O)oc4c(O)c(O)cc1c4c23 | 0.717
5 | O=C(O)c1cn(C2CC2)c2cc(N3CCNCC3)c(F)cc2c1=O | 1.11

experiment: qHTS profiling for inhibitors of Plasmodium falciparum proliferation (AID 504749);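 note: 0% = DMSO vehicle and full inhibition = artemisinin control; nearly all actives have a fitted effect of over 60% in size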; conditions: P. falciparum in erythrocytes, SYBR Green DNA, 72 h; at 12.8 µM (top of the series); parasite line A
Outline: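 Readout was DNA-dye fluorescence from lysed cultures, ex 485/em 535 nm. Parasitized red cells had grown 72 h with compound; data scaled between 0.29 uM artemisinin and DMSO wells and corrected using vehicle-only plates.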

Row | Compound | activity, negative = inhibition
6 | NC(N)=NC(N)=NCCc1ccccc1 | -25.4% (inactive)
7 | Cc1cccc(N(C)C(=S)Oc2ccc3ccccc3c2)c1 | -2.31% (inactive)
8 | Nc1[nH]c(=O)ncc1F | 6.35% (inactive)
9 | COC(=O)Nc1nc2ccc(C(=O)c3ccccc3)cc2[nH]1 | 5.97% (inactive)
10 | CC(C)(Sc1cc(C(C)(C)C)c(O)c(C(C)(C)C)c1)Sc1cc(C(C)(C)C)c(O)c(C(C)(C)C)c1 | 6.04% (inactive)
11 | COC(=O)Nc1nc2ccc(Sc3ccccc3)cc2[nH]1 | 5.04% (inactive)

same assay, conditions: P. falciparum in erythrocytes, SYBR Green DNA, 72 h; at 12.8 µM (top of the series); parasite line B

Row | Compound | activity, negative = inhibition
12 | NC(N)=NC(N)=NCCc1ccccc1 | -8.82% (inactive)
13 | Cc1cccc(N(C)C(=S)Oc2ccc3ccccc3c2)c1 | 0.272% (inactive)
14 | O=C(O)c1cn(C2CC2)c2cc(N3CCNCC3)c(F)cc2c1=O | -28.9% (inactive)
15 | Nc1[nH]c(=O)ncc1F | 1.39% (inactive)
16 | COC(=O)Nc1nc2ccc(C(=O)c3ccccc3)cc2[nH]1 | 9.61% (inactive)
17 | CC(C)(Sc1cc(C(C)(C)C)c(O)c(C(C)(C)C)c1)Sc1cc(C(C)(C)C)c(O)c(C(C)(C)C)c1 | 8.09% (inactive)
18 | COC(=O)Nc1nc2ccc(Sc3ccccc3)cc2[nH]1 | -0.246% (inactive)

same assay, conditions: P. falciparum in erythrocytes, SYBR Green DNA, 72 h; at 28.7 µM (top of the series); parasite line A

Row | Compound | activity, negative = inhibition
19 | CNNCc1ccc(C(=O)NC(C)C)cc1 | 0.0651% (inactive)
20 | OC(Cn1cncn1)(Cn1cncn1)c1ccc(F)cc1F | 5.43% (inactive)
21 | O=c1cc(O)c(Cl)c[nH]1 | -6.01% (inactive)
22 | CC(C)NCC(O)c1ccc(NS(C)(=O)=O)cc1 (stereo unspecified) | -2.6% (inactive) and 1.55% (inactive)
23 | CC(=O)Oc1ccccc1C(=O)Nc1ncc([N+](=O)[O-])s1 | 1.42% (inactive)
24 | CC[C@H](C)C(=O)O[C@H]1C[C@@H](C)C=C2C=C[C@H](C)[C@H](CC[C@@H]3C[C@@H](O)CC(=O)O3)[C@H]21 | -2.1% (inactive)
25 | CC(C)OC(=O)C(C(=O)OC(C)C)=C1SC=CS1 | 2.72% (inactive)
26 | O=S(=O)(O)CCS | 8.7% (inactive)
27 | Cc1nnc(NS(=O)(=O)c2ccc(N)cc2)s1 | 1.45% (inactive)
28 | CNC1CCCN(c2c(F)cc3c(=O)c(C(=O)O)cn(C4CC4)c3c2OC)C1 (stereo unspecified) | 5.3% (inactive)
29 | S=P(N1CC1)(N1CC1)N1CC1 | -0.685% (inactive)
30 | CCCc1nc(C)c2c(=O)[nH]c(-c3cc(S(=O)(=O)N4CCN(CC)CC4)ccc3OCC)nn12 | -13.4% (inactive)
31 | CC1=CC(=O)c2ccccc2C1=O | -6.5% (inactive)
32 | Nc1nc(N)c2nc(CNc3ccc(C(=O)NC(CCC(=O)O)C(=O)O)cc3)cnc2n1 (stereo unspecified) | 3.54% (inactive)
33 | Nc1nc(N)nc(-c2cc(Cl)ccc2Cl)n1 | -9.21% (inactive)
34 | COc1ccc(-c2ccc3cc(C(=O)O)ccc3c2)cc1C12CC3CC(CC(C3)C1)C2 | 6.34% (inactive)
35 | NCCCC(O)(P(=O)(O)O)P(=O)(O)O | 5.33% (inactive)
36 | CCc1cc(C(N)=S)ccn1 | -0.167% (inactive)
